Measured values published in PubChem BioAssay AID686949 (The Scripps Research Institute Molecular Screening Center, 2013).
Out of some 3,200 compounds screened, about 2,200 (69%) were called active.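 The calls were made as follows: active = activation, as change over the incubation, above the mean of all tested compounds plus 3 SD (cut at about 13% in these data); inactive = the rest.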 So high a share suggests a set chosen from earlier hits. Not all results are given here.

What follows are compounds tested against Kallikrein-7 (Homo sapiens) (UniProt P49862) (assay: activation of human kallikrein-7 proenzyme – biochemical, fluorescence intensity, triplicate, confirmation (AID 686949)). Details: purified proKLK7, EDANS-DABCYL substrate fluorescence; at 7 µM; stronger effect = higher value.
Chain of Kallikrein-7 (Homo sapiens) (P49862 whole entry, looked up): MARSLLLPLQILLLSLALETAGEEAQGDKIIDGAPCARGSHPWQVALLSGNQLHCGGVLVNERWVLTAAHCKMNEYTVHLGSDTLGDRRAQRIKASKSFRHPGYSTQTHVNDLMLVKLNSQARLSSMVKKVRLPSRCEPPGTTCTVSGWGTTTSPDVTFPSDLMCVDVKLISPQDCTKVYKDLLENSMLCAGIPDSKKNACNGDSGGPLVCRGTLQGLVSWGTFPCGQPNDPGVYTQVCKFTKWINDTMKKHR

| SMILES | activation |
| --- | --- |
| Cc1nc2ccc(N3CCN(C)CC3)cc2nc1C | 16.1% (active) |
| CCOC(=O)c1c(N)n(CCN2CCOCC2)c2nc3ccccc3nc12 | 27.8% (active) |
| CCOc1ccc(-c2cc(C)[n+](CCN(CC)CC)c(-c3ccc(OCC)cc3)c2)cc1 | 19.2% (active) |
| COc1cccc(-c2nc3ccc(N4CCN(C)CC4)cc3[nH]2)c1 | 64% (active) |
